The list is not random: actives were taken first. Their share in the collection is about 12%.
ROMK primary: modulators of human ROMK potassium channel; hit rate 2% among 130,000; B-score at 10 µM; AID 1918; Tet-inducible ROMK, thallium flux fluorescence; actives lie on both sides;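 active = signal ratio slope over the read window, or its plate-corrected B-score, at least 3 SD from the plate mean, either direction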;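 also: B-score of the F/F0 ratio slope over 7 to 12 s after thallium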
Cl transport mod: modulates chloride dependent transport by human KCC2; Q9H2X9; KCC2 cells, thallium flux FluoZin-2 fluorescence; B-score of Tl+ flux slope (higher = more flux/activation; lower = inhibition) at 10 µM; hit rate 2.2% among 190,000; AID 1456;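 active = thallium flux slope and its plate-corrected score both differing from the plate sample mean at a set confidence after two filtering rounds, in either direction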;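 also: slope of fluorescence scaled to starting intensity during 10 to 20 s after thallium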
Target sequence (Q9H2X9 whole entry, looked up): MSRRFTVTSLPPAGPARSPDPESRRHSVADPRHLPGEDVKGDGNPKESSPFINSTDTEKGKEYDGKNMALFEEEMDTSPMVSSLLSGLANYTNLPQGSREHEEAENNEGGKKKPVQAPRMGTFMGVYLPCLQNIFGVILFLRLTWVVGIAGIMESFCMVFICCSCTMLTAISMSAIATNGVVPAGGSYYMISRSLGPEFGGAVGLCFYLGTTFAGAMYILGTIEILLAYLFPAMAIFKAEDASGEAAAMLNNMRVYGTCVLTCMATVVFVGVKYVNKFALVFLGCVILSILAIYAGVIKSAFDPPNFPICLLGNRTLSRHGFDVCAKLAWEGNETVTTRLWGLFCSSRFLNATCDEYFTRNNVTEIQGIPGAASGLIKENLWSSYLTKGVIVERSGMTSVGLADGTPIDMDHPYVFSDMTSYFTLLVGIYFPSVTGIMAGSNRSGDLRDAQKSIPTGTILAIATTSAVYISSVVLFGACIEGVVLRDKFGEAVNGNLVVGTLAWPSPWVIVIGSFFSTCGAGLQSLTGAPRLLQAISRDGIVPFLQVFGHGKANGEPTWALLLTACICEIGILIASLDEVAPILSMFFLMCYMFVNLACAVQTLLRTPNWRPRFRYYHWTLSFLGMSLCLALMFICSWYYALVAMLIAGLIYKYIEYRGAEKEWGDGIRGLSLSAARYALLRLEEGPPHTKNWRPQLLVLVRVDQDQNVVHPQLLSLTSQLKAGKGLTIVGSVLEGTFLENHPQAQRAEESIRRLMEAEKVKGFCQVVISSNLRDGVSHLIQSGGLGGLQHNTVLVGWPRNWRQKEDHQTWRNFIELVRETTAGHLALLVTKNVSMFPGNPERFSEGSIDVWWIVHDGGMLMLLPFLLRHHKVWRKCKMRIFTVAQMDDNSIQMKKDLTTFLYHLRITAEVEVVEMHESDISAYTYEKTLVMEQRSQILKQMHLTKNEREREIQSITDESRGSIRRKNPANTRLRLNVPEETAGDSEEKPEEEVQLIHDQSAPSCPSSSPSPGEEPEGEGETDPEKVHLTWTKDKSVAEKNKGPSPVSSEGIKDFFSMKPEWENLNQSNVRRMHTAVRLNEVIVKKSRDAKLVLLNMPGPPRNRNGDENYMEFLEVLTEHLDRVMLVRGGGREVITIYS
Lmaj promast: Leishmania major promastigote growth inhibition; Leishmania major promastigotes, resazurin fluorescence viability; inhibition, % at 10 µM; hit rate 9% among 200,000; in the data active = inhibition above about 50%;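 also: promastigotes grown with compound for 44 hours at 28 °C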
WT yeast gro inh: growth inhibition of WT yeast, mitochondrial fusion screen; hit rate 2.1% among 190,000; inhibition, % at 10 µM; AID 1362; mitochondrial fusion phenotypic screen, WT strain; in the data active = inhibition above about 58%; tested in S. cerevisiae
INS promoter inh: TRM-6 insulin promoter activity inhibition; TRM-6 cells (human fetal islet line), insulin promoter-eGFP reporter, imaging; reporter expression induced with tamoxifen; inhibition, % at 2 µM; hit rate 0.9% among 130,000; AID 1273;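 active = inhibition above the mean plus 3 SD, with well images judged a real hit on visual review, cut at about 60% in these data, passing the limit was not always enough; inconclusive = inhibition over the cutoff but images rejected on review; inactive = inhibition not above the cutoff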
Insulin prom up: MIN6 insulin promoter up-regulation; MIN6 insulin promoter-GFP reporter, high-content imaging; active compounds read high; z-score at 5 µM; hit rate 0.3% among 190,000; AID 1625;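 active = z-score above 3 at 5 µM with at least 500 cells counted in the well; inconclusive = wells under 500 cells, flagged as cytotoxic or low count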
L major 1uM: inhibitors of Leishmania major promastigote growth, repeat at 1 uM. AID 1258. inhibition, % at 1 µM. L. major promastigote growth, resazurin fluorescence, 48 h. hit rate 13% among 1,100. shares compounds with Lmaj promast;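 active = inhibition above about 50% in both repeat tests, limit read from the data; inconclusive = one repeat under the set limit, the other over it; inactive = both repeats under the set limit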
KCC2 secondary: KCC2 (human) modulation, secondary assay; hit rate 15% among 3,700; normalised thallium flux (F/F0 slope) at 10 µM; shares compounds with Cl transport mod; HEK293-KCC2, thallium flux, FluoZin2 fluorescence; active compounds read high;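 active = thallium flux slope above the same plate's solvent-only control mean plus 3 SD; inconclusive = the two replicate wells disagree; inactive = no significant difference from solvent-only control wells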
KCC2 bumet counter: thallium flux persisting under bumetanide in KCC2 cells, counter-screen secondary assay | shares compounds with Cl transport mod | HEK293-KCC2 + bumetanide/ouabain, thallium flux FluoZin2; active compounds read high | normalized thallium flux at 10 µM | hit rate 49% among 3,700 | AID 1714;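 active = thallium entry rate above the same plate's blocked-transporter control wells by more than 3 SD; inconclusive = the two repeat wells disagree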;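 also: raw slope of fluorescence over initial fluorescence between 10 and 20 s after thallium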
KCC2 sec2: confirmation of human KCC2 transport modulators. hit rate 23% among 3,700. HEK293-KCC2, thallium flux FluoZin2 fluorescence; actives lie on both sides; F/F0 rise rate, 10–20 s post-thallium. AID 1715. normalized thallium flux at 10 µM. shares compounds with Cl transport mod;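 active = thallium flux slope more than 3 SD above or below the plate's solvent-only control mean, mostly below; inconclusive = the two repeat wells disagreed; inactive = no significant shift from solvent-only controls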;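 also: raw slope with 0.1% DMSO as baseline and bumetanide as block control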
HEK293 Tl flux: parental HEK flux effect, counter-screen. shares compounds with Cl transport mod. HEK293 parental cells, thallium flux FluoZin2, ouabain; baseline-ratio fluorescence slope, 10–20 s after thallium. thallium flux rate (normalised fluorescence) at 10 µM. hit rate 46% among 3,700. AID 1716;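 active = thallium flux rate significantly above the same plate's solvent-only control wells, beyond their mean plus 3 SD; inconclusive = the two replicate wells gave conflicting results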
KCC2 ouabain: modulates human KCC2 on retest with ouabain; shares compounds with Cl transport mod; HEK293-KCC2, thallium flux FluoZin2 fluorescence; bidirectional: low = inhibitor, high = activator; raw Tl+ flux slope (below DMSO = inhibition, above = activation) at 10 µM; hit rate 48% among 3,700; AID 1717;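 active = thallium flux slope beyond 3 SD from same-plate DMSO control mean in most replicates, usually higher, sometimes lower; inconclusive = repeat tests gave conflicting results; inactive = no significant difference from controls in most replicates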;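 also: slope of initial-normalized fluorescence between seconds 10 and 20 after thallium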
HEK293 Tl flux2: acts in parental HEK cells, second KCC2 counter-screen. shares compounds with Cl transport mod. HEK293 parental, thallium flux FluoZin-2 fluorescence slope. thallium flux slope at 10 µM. hit rate 33% among 3,700;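 active = thallium flux slope above the same plate's solvent-control mean plus 3 SD in both duplicate wells; inconclusive = duplicate wells that disagreed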;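 also: run without ouabain in cells lacking the KCC2 cotransporter; slope of fluorescence scaled to its starting value between 10 and 20 s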
Numbers without * were called inactive; i = inactive; ? = inconclusive; . = not tested or not shown.

SMILES	ROMK primary	Cl transport mod	Lmaj promast	WT yeast gro inh	INS promoter inh	Insulin prom up	L major 1uM	others
O=C(O)c1cc(-c2cccc(Cl)c2)nc2nc(N3CCCCC3)sc12	0.64	-4.2*	63*	21	17	0.78	-10	KCC2 secondary=0.009;KCC2 bumet counter=0.0058;KCC2 sec2=0.034;HEK293 Tl flux=0.0075;KCC2 ouabain=0.017*;HEK293 Tl flux2=0.01
COc1ccc(/C=C(/NC(=O)c2cccc([N+](=O)[O-])c2)C(=O)O)cc1OC	0.2	0.25	-5	0	5	0.28	.
O=C(N/N=C/c1ccco1)c1cc([N+](=O)[O-])cc([N+](=O)[O-])c1	0.71	5	97*	5	16	0.13	16
C=CCc1ccc(OCCCCOc2ccc(C(=O)O)cc2)c(OC)c1	-0.015	-3.4	-9	-15	.	-0.24	.
CN(C)CCOc1ccccc1Cc1ccccc1	.	0.56	100*	7	-14	.	89*
Clc1ccccc1C(c1ccccc1)(c1ccccc1)n1ccnc1	-1.1	-4.3*	100*	86	-47	0.94	88*	KCC2 secondary=0.0095;KCC2 bumet counter=0.0054;KCC2 sec2=0.033;HEK293 Tl flux=0.0057*;KCC2 ouabain=0.019;HEK293 Tl flux2=0.01
Cc1onc(-c2c(Cl)cccc2Cl)c1C(=O)N1CCCc2ccccc21	-0.76	-1.1	92*	11	3	.	-20
CCn1c(COc2ccccc2C)nnc1SCC(=O)N1CCCCC1	.	0.2	-2	8	0	-0.32	.
Cc1[nH]c2ccccc2c1C(c1ccccn1)N1CCC(C(N)=O)CC1 (stereo not given)	.	.	60*	-7	-15	0.67	5
CCOc1ccccc1C1N(c2ccc(F)cc2)C(=O)C2CCCN21 (stereo not given)	-0.051	1	-2	1	38	0.48	.
Cc1cc(OC(=O)C(c2ccccc2)c2ccccc2)c([N+](=O)[O-])c(=O)[nH]1	-0.0078	0.1	58*	-6	-7	0.28	-17
COc1ccc(N2CC(C(=O)Nc3nc4ccccc4s3)CC2=O)cc1 (stereo not given)	-1.4	-2.7	.	.	.	0.31	.
CN(Cc1ccccc1)C(=O)CC(c1ccccc1)c1cc(Cl)ccc1O (stereo not given)	0.055	.	81*	-11	.	-0.53	4
CCOc1nc(-c2ccccc2O)nc2ccccc12	0.15	0.47	-6	0	-13	-0.49	.
O=C1CCCCN1CCc1c[nH]c2ccccc12	.	0.49	-4	-24	i	.	.
COc1ccccc1N1CCN(C2CCN(C(=O)c3cccc(F)c3)CC2)CC1	.	0	82*	-7	-21	-0.11	-17
CC(c1ccccc1C(O)c1ccccc1)N(C)C (stereo not given)	-0.0011	0.74	-2	-5	.	-0.33	.
Cc1ccc(OCc2nc(C#N)c(NCc3ccc4c(c3)OCO4)o2)cc1	-1.6	-4.9	98*	-18	-67	0.69	-18	KCC2 secondary=0.0052;KCC2 bumet counter=?;KCC2 sec2=?;HEK293 Tl flux=?;KCC2 ouabain=0.012*;HEK293 Tl flux2=0.0088
Cc1cc(SCNC(=O)c2ccccc2)nc(C(C)C)n1	0.25	1.1	-5	9	-21	-0.2	.
COc1ccc(C(=O)Nc2nnc(C(F)(F)F)s2)cc1	-2.8	-0.14	2	-8	-24	0.08	.
Cn1c(C(=O)N2CCc3ccccc3C2)cc2c(=O)n3ccccc3nc21	-1.2	.	97*	-2	-79	0.48	-9	KCC2 secondary=0.0051;KCC2 bumet counter=0.0063*;KCC2 sec2=0.027;HEK293 Tl flux=0.0073;KCC2 ouabain=0.015*;HEK293 Tl flux2=0.011
CCC1=C(OC(=O)N(CC)CC)N2C(=O)OC(=NCC3CC3)[C@]2(C)[C@H]2C1=CC[C@H]1C(=O)NC(=O)[C@H]12	.	-0.15	.	.	.	-0.08	.
Cc1cc2c(cc1C)CSC(c1ccccc1O)SC2	1.7	.	97*	44	25	-0.85	-9
Cc1c(Cl)sn(-c2ccc(Cl)cc2)c1=O	-2.5	-5.9*	101*	94	.	-1.9	100*	KCC2 secondary=0.0062;KCC2 bumet counter=0.0048;KCC2 sec2=0.023*;HEK293 Tl flux=0.0069;KCC2 ouabain=0.012*;HEK293 Tl flux2=?
O=C(COC(=O)CNC(=O)c1sc2ccccc2c1Cl)Nc1cc(Cl)cc(Cl)c1	0.093	-2	-7	0	.	-0.01	.
SMILES	ROMK primary	Cl transport mod	Lmaj promast	WT yeast gro inh	INS promoter inh	Insulin prom up	L major 1uM	others
CC1=Nc2ccccc2N=C(NC(=O)CSc2nnnn2-c2ccccc2)C1c1ccccc1 (stereo not given)	.	-1.8	99*	-11	-26	-0.6	16
O=C(C[n+]1ccccc1)c1ccc(-c2ccccc2)cc1	-0.2	-4.6*	96*	10	-50	-1.1	7	KCC2 secondary=0.015;KCC2 bumet counter=0.0047;KCC2 sec2=0.022*;HEK293 Tl flux=0.0078;KCC2 ouabain=0.014;HEK293 Tl flux2=0.011
CN(C)C(=O)c1ccccc1Sc1cc(Cl)ccc1Cl	0.89	-0.82	8	-4	.	-0.55	.
O=c1c(Cl)nc2cc(Cl)ccc2n1CCNc1ncc(C(F)(F)F)cc1Cl	.	.	101*	1	-35	-1.7	101*
N#CC(c1ccc(Cl)cc1)c1ccc2c(C(F)(F)F)cc(C(F)(F)F)nc2n1 (stereo not given)	1.6	22*	100*	85*	-41	.	56*	KCC2 secondary=0.024*;KCC2 bumet counter=0.14*;KCC2 sec2=0.031;HEK293 Tl flux=0.054*;KCC2 ouabain=0.067*;HEK293 Tl flux2=0.015*
CCN(CC)Cc1c(O)ccc2c(C)c(CC(=O)OC)c(=O)oc12	0.18	.	2	3	0	0.04	.	KCC2 secondary=0.0073;KCC2 bumet counter=?;KCC2 sec2=0.033;HEK293 Tl flux=0.0077;KCC2 ouabain=0.019;HEK293 Tl flux2=0.012
Cc1oc2cc(O)cc(C)c2c(=O)c1-c1cnn(-c2ccccc2)c1	-0.58	-1.9	4	0	-59	0.42	.	KCC2 secondary=0.0084;KCC2 bumet counter=0.006;KCC2 sec2=0.034;HEK293 Tl flux=0.0038;KCC2 ouabain=0.018;HEK293 Tl flux2=0.011
Cc1ccccc1CN1CCNC1=O	0.095	0.033	-5	-12	-6	0.46	.
COC(=O)c1ccccc1NC(=S)NC(NC(=O)COc1ccccc1)C(Cl)(Cl)Cl (stereo not given)	.	.	99*	14	3	-0.38	23	KCC2 secondary=0.0078;KCC2 bumet counter=?;KCC2 sec2=0.031;HEK293 Tl flux=?;KCC2 ouabain=0.025*;HEK293 Tl flux2=0.011
FC(F)(F)c1ccc2c(c1)C1C=CCC1C(c1ccncc1)N2 (stereo not given)	-0.31	0.31	88*	14	47	-0.27	-7
CCC(c1nnc(SCc2nc3ccccc3s2)n1Cc1ccccc1)N(C)C (stereo not given)	-1.6	.	8	-13	-43	-0.12	.	KCC2 secondary=0.015;KCC2 bumet counter=0.0046;KCC2 sec2=?;HEK293 Tl flux=0.0066;KCC2 ouabain=0.014;HEK293 Tl flux2=0.0099
